# Compounds with a hit are over-represented: about 3.9% of the library has one in this group of screens.
# TPT1 inh: inhibitors of Candida albicans tRNA 2'-phosphotransferase TPT1; recombinant caTPT1, FP RNA substrate dephosphorylation; inhibition, % at 5 µM; 300,000 compounds, 0.81% hits;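 active = inhibition above the mean of all tested compounds plus 3 SD, set per screening campaign, cut at about 24% in these data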;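 note: plate controls were DMSO alone for no effect and ferristatin control at 100 nM for full effect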
# Rtt109 Vps75: blocks Candida albicans Rtt109/Vps75 acetyltransferase activity; AID 540336; Q5AAJ8; inhibition, % at 34.9 µM; 330,000 compounds, 0.16% hits; purified Rtt109/Vps75, ThioGlo CoA-SH fluorescence, 4 h;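 active = inhibition of at least 50% in every replicate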
# Target sequence (Q5AAJ8 whole entry, looked up): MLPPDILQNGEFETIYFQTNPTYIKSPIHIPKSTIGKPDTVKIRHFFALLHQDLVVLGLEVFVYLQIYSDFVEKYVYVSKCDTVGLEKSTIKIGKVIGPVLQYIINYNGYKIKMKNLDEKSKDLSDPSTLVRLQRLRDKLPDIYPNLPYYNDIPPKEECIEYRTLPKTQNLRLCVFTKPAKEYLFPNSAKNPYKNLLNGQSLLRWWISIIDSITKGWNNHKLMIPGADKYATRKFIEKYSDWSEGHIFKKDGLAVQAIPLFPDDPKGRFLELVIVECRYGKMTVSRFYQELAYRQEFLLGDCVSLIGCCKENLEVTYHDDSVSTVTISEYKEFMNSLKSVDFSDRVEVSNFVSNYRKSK
# Platelet DG rel: platelet dense granule release activity. AID 1663. 300,000 compounds, 0.22% hits. inhibition, %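 (compounds screened at 7.5 µM in platelet-rich plasma)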. human platelet-rich plasma, SFLLRN dense granule ATP release, luminescence;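 active = mean replicate score, as percent of positive control, at or above 50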
# PHOSPHO1 block: inhibitors of human PHOSPHO1 phosphatase. 290,000 compounds, 1.1% hits. Q8TCT1. inhibition, % at 13.3 µM. recombinant PHOSPHO1, absorbance phosphatase assay; in the data active = inhibition above about 60%
# Target sequence (Q8TCT1 whole entry, looked up): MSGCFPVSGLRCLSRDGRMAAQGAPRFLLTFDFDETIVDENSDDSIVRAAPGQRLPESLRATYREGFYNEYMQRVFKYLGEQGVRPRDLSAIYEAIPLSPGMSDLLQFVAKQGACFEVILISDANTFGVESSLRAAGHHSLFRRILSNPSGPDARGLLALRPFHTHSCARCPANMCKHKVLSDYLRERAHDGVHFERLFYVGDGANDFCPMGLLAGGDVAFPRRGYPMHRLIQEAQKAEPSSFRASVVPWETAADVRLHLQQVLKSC
# SKKanGAS inh: blocks kanamycin growth of S. pyogenes SKKanGAS strain; inhibition, % at 7.5 µM; BacTiter-Glo, 6 h; 300,000 compounds, 1.3% hits; AID 1662;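 active = mean replicate score, as percent of positive control median, at least 50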;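 note: strain carries kanamycin resistance gene driven by streptokinase promoter and grows in 40 µg/ml kanamycin; loss of luminescence reflects streptokinase promoter inhibition or plain growth inhibition; 0% = median of DMSO wells and 100% = positive control at its reference dose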
# WT yeast gro inh: growth inhibition of WT yeast, mitochondrial fusion screen | mitochondrial fusion phenotypic screen, WT strain | inhibition, % at 10 µM | 190,000 compounds, 2.1% hits | AID 1362; in the data active = inhibition above about 58%; tested in S. cerevisiae
# Numbers without * were called inactive; · = no result shown.
SMILES,TPT1 inh,Rtt109 Vps75,Platelet DG rel,PHOSPHO1 block,SKKanGAS inh,WT yeast gro inh
CN(C)CCN(C(=O)C1CCN(S(=O)(=O)c2cccs2)CC1)c1nc2ccccc2s1,-2,-7,-2,·,0,·
Cc1ccccc1C(=O)NCC(=O)OC(C)C(=O)NC(C)CCc1ccccc1 (stereo not drawn),·,0,·,·,·,·
Cc1ccc(-n2c(O)cnc2Nc2nc(C)cc(C)n2)cc1,-1,-7,10,38,3,18
O=C(CCNC(=O)C1CCN(S(=O)(=O)c2ccccc2)CC1)NCc1ccncc1,1,5,8,-16,-2,·
O=C(CCS(=O)(=O)Cc1ccccc1)Nc1nncs1,1,18,-22,28,-1,·
N#CC1=C(N)Oc2cc(O)c(Cl)cc2C1c1cccnc1 (stereo not drawn),·,0,7,14,2,·
Cc1ccc(C2=NN(S(=O)(=O)c3ccccc3)C(c3ccccc3O)C2)cc1 (stereo not drawn),·,·,-2,6,-18,84*
CC(C)CN(Cc1cc(=O)oc2cc(-c3ccccc3)c(O)cc12)CC(C)C,0,0,4,16,76*,·
COc1ccc(C(=O)CSc2nnc(CCc3ccccc3)n2-c2ccccc2)cc1,-1,5,7,79*,3,48
O=C(Nc1ccc(Br)c2ccccc12)c1ccc2ccccc2c1O,-1,0,1,-19,100*,·
COc1ccccc1CNC(=O)c1ccc(-c2ccccc2C(F)(F)F)o1,-3,4,3,-11,-1,64*
NC(=O)CC(NC(=O)Cc1cccc2ccccc12)c1ccc(NCc2ccccc2)c([N+](=O)[O-])c1 (stereo not drawn),9,1,11,20,10,·
Cc1csc2nc(CSc3nc4ccccc4o3)cn12,-3,-2,·,61*,·,18
CCC(=O)Nc1ccc(-c2nnc(SCC(=O)Nc3nccs3)n2C)cc1,-4,-12,5,103*,-3,6
CCCCn1c(SCC(=O)NC2CCCC2)nnc1-c1ccco1,0,3,8,40,0,·
Cc1cccc(Nc2nc(N)c([N+](=O)[O-])c(NCc3ccco3)n2)c1,-3,25,-1,10,4,45
O=C(COc1ccc(/C=C2/NC(=O)NC2=O)cc1)Nc1ccc(F)cc1,2,5,-2,19,-3,·
COC(=O)c1ccc(CSc2nnc(N)s2)cc1,-2,3,75*,7,-4,-20
CCS(=O)(=O)c1nc(S(=O)(=O)c2ccc(C)cc2)c(NCCN2CCOCC2)s1,0,-5,-1,53,54*,·
Cc1cc(C(=O)NNC(=O)c2ccc(C)c([N+](=O)[O-])c2)c(C)o1,·,1,·,·,·,·
N/C(=N\OC(=O)c1cccc2ccccc12)c1ccncc1,-1,-3,10,20,-5,·
COC(=O)c1ccc(N2C(=O)CC(SCC(=O)Nc3ccc(OC)cc3)C2=O)cc1 (stereo not drawn),0,94*,-3,8,-1,·
N=c1c2c(n(Cc3ccc(F)cc3)c3c1CCC3)CCCC2,0,-4,-3,36,10,55
COc1ccc(-c2nnc(NC(=O)c3ccc4c(c3)OCCO4)o2)cc1,-3,-3,-18,34,-2,·
CC(Oc1ccc(Cl)cc1)C(=O)Nc1nccs1 (stereo not drawn),-2,-6,7,6,-6,9
SMILES,TPT1 inh,Rtt109 Vps75,Platelet DG rel,PHOSPHO1 block,SKKanGAS inh,WT yeast gro inh
CS(=O)(=O)c1ccc(C(=O)NNC(=O)c2ccccc2-n2cccc2)cc1,·,-2,·,·,·,·
Cc1sc2ncnc(NCC(O)c3ccc([N+](=O)[O-])cc3)c2c1C (stereo not drawn),-1,-2,-1,11,1,·
COCCNC(=O)/C(C#N)=C/c1cc(C(C)C)c(OC)cc1C,0,10,2,61*,-1,16
CCCc1ccc2oc(C(=O)NCc3nnc(C)o3)c(C)c2c1,·,1,-7,31,-2,·
Cc1ccc(NC(=O)c2sc3ncn(CC(=O)N4CCN(c5ccccn5)CC4)c(=O)c3c2C)cc1Cl,-1,-2,-16,64*,0,·
O=C1NC2=C(C(=O)CCC2)C(c2ccc([N+](=O)[O-])cc2)N1 (stereo not drawn),-3,0,5,26,0,·
COc1ccccc1N1C(=O)C(Cl)=C(Nc2ccccc2O)C1=O,·,75*,-1,-18,6,52
Cc1nnc(SCC2=C(C(=O)O)N3C(=O)C(NC(=O)Cn4ncc(Cl)c4C)C3SC2)s1 (stereo not drawn),-1,-9,3,20,106*,13
Cc1ccc(SCc2c(-c3ccccc3)nn(C)c2Cl)cc1,-5,-17,13,9,31,53
CCN1C(c2ccccc2)C(C)C(=O)C(C)C1c1ccccc1 (stereo not drawn),-3,4,3,-4,·,81*
CC(=O)Nc1ccc(S(=O)(=O)NCC(=O)OCC(=O)N2CCc3ccccc32)cc1,-10,·,-1,0,2,62*
CSCc1cc(N(C)c2ccccc2)nc(-c2ccccn2)n1,0,-2,5,20,75*,·
Nc1c(C2CCCCC2)c(=O)on1C(=O)c1ccccc1,·,-5,·,·,·,·
COc1ccc(NC(=O)COC(=O)CN2C(=O)C3CCCCC3C2=O)cc1OC (stereo not drawn),·,9,·,·,·,·
COc1ccc(C)cc1-n1c(=O)c2ccccc2c2ccccc2c1=O,·,-2,11,23,-2,0
COc1ccccc1C(=O)COC(=O)Cn1nc(C)c([N+](=O)[O-])c1C,-1,-8,5,·,9,·
CC(=O)Nc1nc(NC(=O)/C=C/c2ccccc2)n(-c2ccccc2)n1,0,-2,-6,23,97*,4
COc1ccccc1NC(=O)COC(=O)c1ccc([N+](=O)[O-])s1,2,-2,-10,4,5,95*
O=C(/C=C/c1ccc(Cl)cc1Cl)c1ccc[nH]1,0,1,12,22,-3,42
COc1ccccc1N1CSC2=C(C#N)C(c3ccc(SC)cc3)CC(=O)N2C1 (stereo not drawn),11,2,-1,92*,11,15
Cc1ccc(Nc2nc(NCc3ccco3)c3ccccc3n2)cc1,-3,10,3,-1,8,94*
CCN(CC)S(=O)(=O)c1cccc(C(=O)Nc2sc3c(c2C(N)=O)CCCC3)c1,-2,9,1,-17,2,73*
Cc1cc(Oc2cnn(C(C)(C)C)c(=O)c2Cl)cc(C(C)C)c1,-2,-5,1,-12,59*,67*
COCCNC(=S)N1CCCN(c2nc3cc(C)ccc3cc2C#N)CC1,-2,-1,18,·,2,·
O=C(CCc1ccccc1)NC1CCS(=O)(=O)C1 (stereo not drawn),·,15,·,·,·,·
SMILES,TPT1 inh,Rtt109 Vps75,Platelet DG rel,PHOSPHO1 block,SKKanGAS inh,WT yeast gro inh
Cn1c(=O)n(C)c2cc([N+](=O)[O-])c(N3CCN(C(=O)c4ccc(F)cc4)CC3)cc21,-3,-99,2,60*,-1,-1
CC(=O)c1ccc(N2C(=O)C3C(C2=O)C(C(=O)c2ccc(Cl)cc2)N2CCCC32)cc1 (stereo not drawn),·,·,·,-65,·,21
CCn1c(CNC(=O)c2ccco2)nnc1SCC(=O)Nc1cc(C(F)(F)F)ccc1Cl,-4,17,-5,7,-1,70*
CC(=O)Oc1ccccc1/C=C/c1nc2ccccc2c(=O)o1,0,-28,3,·,8,·
Cc1ccc(C)c(NC(=S)N2CCN(c3cccc(C(F)(F)F)c3)CC2)c1,1,1,4,39,-4,31
CCOC(=O)C1=CN(Cc2cccc(Br)c2)S(=O)(=O)N(CC)C1C (stereo not drawn),·,0,·,·,·,·
CCCCN(C(=O)c1cc(S(=O)(=O)N2CCCCC2)ccc1Cl)c1c(N)n(CCC)c(=O)[nH]c1=O,·,-14,·,·,·,·
O=C(Cc1cccc(NC(=O)C2CCCN(C(=O)C3CCC3)C2)c1)Nc1ccc(C(=O)N2CCCCC2)cc1 (stereo not drawn),·,0,·,·,·,·
CCOC(=O)C1=C(C)Nc2ccccc2N=C1NC(=O)c1oc2ccccc2c1COC,·,-3,·,·,·,·
CC/C(=N\NC(=S)Nc1ccc(OC)cc1)c1ccc(OC(F)F)cc1,-5,-6,-6,-10,-11,49
